Compounds with a hit are over-represented: about 3.6% of the library has one in this group of screens.
mHTT CaM bind: inhibitors of human mutant huntingtin-calmodulin interaction. P42858. AlphaScreen His-mHTT/GST-CaM binding, luminescence. inhibition, % at 15 µM. 190,000 tested, 3.6% active;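 also: 0% = both proteins with DMSO and 100% = one protein alone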
Pf apPOL inh: Pf-apPOL DNA polymerase inhibition; Recombinant Pf-apPOL, molecular beacon fluorescence, 1.5 h; inhibition, % at 10 µM; 210,000 tested, 0.25% active
Active calls of the source: *; i = inactive; / = no result given; ! = repeats disagree. Rule as the data show it: active = inhibition above about 50%; inactive = the rest.

SMILES	mHTT CaM bind	Pf apPOL inh
COc1ccc(NC(=O)CN2CCN(C3c4ccccc4-c4ccccc43)CC2)cc1	55.0*	2.3
CCN(CC)C(=O)Oc1ccc2c(c1)OC(=Cc1ccc(OC)cc1)C2=O	-15.1	1.0
CN1c2cc(C(=O)N3CCN(c4cccc(Cl)c4)CC3)ccc2C(=O)N2CCCCC21 (centres undefined)	97.0*	2.7
O=C1[C@H](Cc2ccccc2)NCCCC[C@H](c2ccc(Cl)cc2)N1Cc1ccccc1	36.6	-6.5
Cc1ccc(S(=O)(=O)Nc2cccc3ccc(C)nc23)cc1	0.9	-8.5
Cc1cc(C)cc(C(=O)N2CCC(c3ccn4ncc(C(=O)N5CCCC5)c4c3)CC2)c1	6.0	-4.1
O=[N+]([O-])c1ccc2nc(Sc3ccccn3)sc2c1	3.0	-4.3
COc1ccc(CN2COc3ccc4c(c3C2)OC(=Cc2cccnc2)C4=O)cc1	-1.7	-7.5
COc1cc([N+](=O)[O-])cc2c1NC(C(C)C)C1CC=CC21 (centres undefined)	15.5	-3.6
O=C1CN(C(=O)c2ccc(F)cc2)C(c2ccc(F)cc2)c2cc(F)ccc2N1 (centres undefined)	3.0	-9.8
O=C(NC1CCCCC1)c1nc(-c2ccc(N3CCCCC3)cc2)no1	-7.6	-2.5
NNC(=O)CNC(=O)c1ccccc1[N+](=O)[O-]	/	-4.5
N#CC1=C(N)Oc2c(oc(CO)cc2=O)C1c1ccccc1Br (centres undefined)	-1.4	0.6
CN(C)c1ccc(-c2c([C@H]3[C@@H]4C=CCC[C@@]4(C)C(=O)N3Cc3ccccc3)ccc3ccccc23)cc1	50.0	-5.4
O=C1NN(c2ccc(Cl)c(Cl)c2)C(=O)/C1=C/c1ccc(-c2ccc3c(c2)C(=O)NC3=O)o1	5.0	-8.3
O=C(Nc1cccc(-c2nc3ccccc3[nH]2)c1)c1ccc([N+](=O)[O-])cc1	84.0*!	1.8
COc1ccc(CN2CCc3nc(N4CCN(c5ccccn5)CC4)ncc3C2)c(OC)c1	36.7	-0.2
O=c1oc2c(-c3ccc([N+](=O)[O-])cc3)cc(O)cc2s1	8.6	2.2
N=C1S/C(=C\c2ccc(-c3cccc(Cl)c3)o2)C(=O)N1c1nccs1	57.0*	-9.3
CCCCN(CC)S(=O)(=O)c1ccc(C(=O)Nc2nc3c(s2)Cc2ccccc2-3)cc1	4.0	-3.0
CCOc1cc(C=C2C(=O)c3ccccc3C2=O)ccc1OC(C)C(=O)O (centres undefined)	16.0	-3.6
COc1ccccc1CNC(=O)COc1cccc(C)c1C	-15.2	2.3
COc1cc(C(=O)N2CCC(n3c(-c4ccoc4)nc4cccnc43)C2)ccc1C (centres undefined)	47.3	-2.2
Cc1cc(C)n2nc(SCC(=O)NCCC(C)C)nc2n1	3.0	-9.8
COCOCCn1cc(CN2CCS(=O)(=O)N(Cc3ccc(-c4ccc(Cl)cc4)cc3)C(C)C2=O)nn1 (centres undefined)	14.5	-20.9
SMILES	mHTT CaM bind	Pf apPOL inh
Cc1sc2nc(CN3CCN(C)CC3)[nH]c(=O)c2c1C	0.0	-1.7
COc1cc(OC)c(NC(=O)CSc2nnc(-c3ccco3)c(-c3ccco3)n2)cc1Cl	50.0	4.4
CSc1nc2c(c(Nc3ccc(N(C)C)cc3)n1)CCC2	57.2*	-0.9
Cc1ccc(C)c(N2CCN(C(=O)C3CCN(c4cncnc4N(C)C)CC3)CC2)c1	59.8*	2.2
O=C(Nc1cnc(N2CCCCCC2)nc1)c1ccccc1Br	2.4	-3.7
O=C1C(=O)N(Cc2csc(-c3ccc(Cl)cc3)n2)c2ccc(Br)cc21	46.0	0.3
COc1ccccc1N1CCN(C(=O)c2ccc(Cl)cc2[N+](=O)[O-])CC1	7.0	6.6
O=C1c2ccccc2C(=O)c2c1cccc2S(=O)(=O)Nc1ccc(Cl)cc1	70.0*	-2.9
O=C(Nc1nc(-c2ccc(Br)cc2)cs1)c1ncn[nH]1	99.5*	-6.2
CCCN1CCN(c2ncc3c(n2)CCN(Cc2ccc(N(C)C)cc2)C3)CC1	53.1*	-4.4
O=C(O)c1cc2c3c(c1)C1C=CCC1C(c1cccc([N+](=O)[O-])c1)N3CC1CC=CC21 (centres undefined)	70.0*	4.3
CCN(CC)S(=O)(=O)N1CCC(C(=O)NC2CCCc3ccccc32)CC1 (centres undefined)	-13.0	-6.8
COc1ccc(NC(=O)N2CCC3(C2)C(=O)Nc2ccccc23)c(OC)c1 (centres undefined)	8.5	-4.0
NS(=O)(=O)c1cc2c3c(c1)C1C=CCC1C(c1ccc([N+](=O)[O-])cc1)N3CC1CC=CC21 (centres undefined)	62.9*	-7.9
COc1cccc(CN2CCC3(CC2)N=C(c2ccccc2)C(=O)N3)c1	57.6*	1.0
COc1ccc(Br)cc1C=C1Oc2c(ccc(O)c2CN2CCN(CCO)CC2)C1=O	24.8	-1.2
C[C@@]12CCC=C[C@H]1[C@H](c1ccc(F)c(Br)c1)N(Cc1ccccc1)C2=O	100.4*	3.2
COc1ccc(-c2c3c(=O)n(C)c(=O)n(C)c3cn2C2CCCCC2)cc1	33.0	67.0*
O=C1CC(c2ccco2)Sc2ccccc2N1Cc1cccc(F)c1 (centres undefined)	4.2	1.7
O=C(Nc1cccc(Cl)c1)Nc1cccc2cccnc12	-1.7	-5.0
Cn1cc(CCNC(=O)C2CCCCC2)c2cccnc21	-8.2	-0.7
COc1ccc(CCC(C)Nc2ccc(OC)cc2OC)cc1 (centres undefined)	85.1*	0.0
Cc1ccc([C@H]2C[C@H](O)[C@@H](n3cc(-c4ccc(F)cc4)nn3)CN2Cc2cccs2)cc1	8.4	-3.2
Cc1onc(-c2c(Cl)cccc2Cl)c1C(=O)Nc1ccc(F)c([N+](=O)[O-])c1	63.0*	42.3
CCOc1ccc(CN2CCc3nc(N4CCC(C)CC4)ncc3C2)cc1	26.9	-3.5
SMILES	mHTT CaM bind	Pf apPOL inh
Cn1c(=O)c2c(-c3ccccc3)n(-c3ccccc3O)cc2n(C)c1=O	9.0	-1.2
Cc1c(C(=O)Nc2cccc(I)c2)oc2ccccc12	-3.8	-1.3
CC(=O)NC(c1ccccc1)c1cc(Cl)c2cccnc2c1O (centres undefined)	100.0*	1.2
Cc1cc2ccccc2n1CCNS(=O)(=O)c1ccc(Br)cc1	36.0	-1.3
CC(C)(C)C(=O)Nc1nc2c(F)cc(F)cc2s1	-14.4	-2.3
O=C(CC1Sc2ccc(C(F)(F)F)cc2NC1=O)NCc1ccccc1 (centres undefined)	-4.0	0.2
CNc1ccc([N+](=O)[O-])cc1-n1cc2c(c1-c1ccc(OC)cc1)c(=O)n(C)c(=O)n2C	36.0	-2.8
Cc1ccc2ccc(C(Nc3ccccn3)c3cccnc3)c(O)c2n1 (centres undefined)	73.0*	-6.3
Cc1ccc(N2C(=O)C(C)SC23C(=O)Nc2ccccc23)cc1 (centres undefined)	1.0	2.5
CCOc1ccc(-c2[nH]nc3c2C(c2ccc(F)cc2)C(C#N)=C(N)O3)c(OCC)c1 (centres undefined)	29.0	0.9
O=C(Cc1ccc(F)cc1)N(CCCn1ccnc1)c1nc2c(Cl)cccc2s1	90.8*	3.9
CC(C)(C)c1ccc(C2C3=C(CCCC3=O)NC3=C2C(=O)c2ccccc23)cc1 (centres undefined)	63.0*	-12.6
O=C(Nc1cccc2c1C(=O)NC2=O)c1ccc(Cl)s1	100.1*	1.3
OC(COCC12CC3CC(CC(C3)C1)C2)CN1CCN(Cc2ccccc2)CC1 (centres undefined)	24.6	1.8
Cc1ccc(NC(=O)c2c(-c3c(Cl)cccc3Cl)noc2C)c([N+](=O)[O-])c1	18.9	6.1
Cc1ccc2c3c(ccc2n1)NC1=C(C(=O)CCC1)C3c1ccccn1 (centres undefined)	-2.0	-1.6
COc1cccc(-c2nc(C=Nc3cccc([N+](=O)[O-])c3)c(O)o2)c1	8.0	-1.0

Source: PubChem (University of Kansas High Throughput Screening Laboratory)
